This is a sample that favours compounds with a hit; in the whole collection about 3.3% have one here.
Sm TGR inh: qHTS Assay for the Inhibitors of Schistosoma Mansoni Peroxiredoxins; purified TGR, DTNB reduction, TNB absorbance 405 nm; Potency, µM (series often up to 114 µM), actives largely listed as inhibitors; 360,000 tested, 3% active; Schistosoma mansoni thioredoxin glutathione reductase (TGR), Q962Y6; also: nearly all actives have a fitted effect of over 60% in size
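TGR 20 nM + NADPH 100 uM (dispensed conc.), cpd preinc 15 min RT; start with NADPH (500 uM addition) then DTNB (15 mM addition). Kinetic TNB absorbance, 405 nm filter. Four-parameter Hill fit across titration.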
AmpC inh detg: qHTS Inhibitors of AmpC Beta-Lactamase (assay with detergent). AmpC hydrolysis of nitrocefin, absorbance 480 nm, 0.01% Triton. Potency, µM (top dose mostly 114 µM), hits mostly inhibitors. 370,000 tested, 0.041% active. AID 485294, 2010; also: nearly all actives have a fitted effect of over 25% in size
Target sequence (P00811 whole entry, looked up): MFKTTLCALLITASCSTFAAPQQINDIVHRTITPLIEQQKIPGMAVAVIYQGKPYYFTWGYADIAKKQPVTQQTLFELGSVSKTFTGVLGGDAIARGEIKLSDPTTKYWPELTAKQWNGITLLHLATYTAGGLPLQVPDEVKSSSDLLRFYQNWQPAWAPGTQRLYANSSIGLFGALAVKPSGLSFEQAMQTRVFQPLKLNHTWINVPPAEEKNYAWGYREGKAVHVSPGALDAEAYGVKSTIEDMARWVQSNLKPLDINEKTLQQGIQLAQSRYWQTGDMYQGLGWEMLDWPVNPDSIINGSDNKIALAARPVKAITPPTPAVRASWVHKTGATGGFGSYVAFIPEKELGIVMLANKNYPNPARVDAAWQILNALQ
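AmpC (5.3 nM in the dispensed reagent) in 20 mM phosphate pH 7.0 with 0.01% (detergent screen) or 0.0001% Triton X-100 was preincubated with compounds for 15 min at room temperature. Nitrocefin was then added from an 800 uM solution, and hydrolysis was followed at 480 nm.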
AmpC no deterg: qHTS Inhibitors of AmpC Beta-Lactamase (assay without detergent). 330,000 tested, 0.52% active. AmpC nitrocefin hydrolysis, absorbance 480 nm, 0.0001% Triton. AID 485341, 2010. P00811. Potency, µM (titrated, usually from 57.1 µM), hits mostly inhibitors; also: nearly all actives have a fitted effect of over 20% in size
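20 mM phosphate pH 7.0 + 0.01% (detergent screen) or 0.0001% Triton X-100; 5.3 nM AmpC reagent; cpd preinc 15 min RT; nitrocefin (800 uM stock) to start; A480 q20 s × 4 min; Activity was normalised to no-enzyme and no-compound control wells.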
Large screens that a line does not name were inactive. Calls follow the shape of the dose curve; as a rule, active = well fitted curve in the direction sought with a large enough effect; inconclusive = small, poorly fitted or top-dose-only effect, or another doubt; inactive = no such curve, though single readings can be large; an effect the other way counts as inactive or inconclusive.

C#CCOCCOCCOCCNc1nc(N2CCN(C(=O)CCCCCCCCCCNC(=O)Cn3cc(CCCCCN)nn3)CC2)nc(N2CCN(C(=O)CCCCCCCCCCNC(=O)[C@H]([C@@H](C)CC)n3cc(CCCCCN)nn3)CC2)n1	Sm TGR inh 45µM
O=C(CSc1nnnn1-c1ccccc1Cl)Nc1ccc2c(c1)OCCO2	AmpC no deterg 32µM
Cc1cc(C(=O)N/N=C/c2cn[nH]c2-c2ccccc2)cs1	none
CC(=O)NC(c1ccc(Cl)cc1Cl)c1ccc2cccnc2c1O (stereo unspecified)	none
O=C(C1CCCN(C2CC(=O)N(c3ccc(F)cc3)C2=O)C1)N1CCCC1 (stereo unspecified)	Sm TGR inh inconclusive
CCOCC(O)CSCc1ccc(Cl)cc1 (stereo unspecified)	Sm TGR inh 10µM (no result: AmpC no deterg)
COc1ccc(-n2nnnc2C2CCN(S(=O)(=O)c3ccc(C(C)(C)C)cc3)CC2)cc1	none (no result: AmpC no deterg)
Cc1cccc(CNC(=O)c2cc3cc(S(=O)(=O)N4CCCCC4)ccc3n2C)c1	none (no result: AmpC no deterg)
CCS(=O)(=O)c1oc(-c2ccc(F)cc2)nc1S(=O)(=O)c1ccc(Br)cc1	Sm TGR inh 0.63µM (no result: AmpC no deterg)
CCCCNC(=S)N(C)/N=C/c1sc(N2CCCCC2)nc1-c1cccs1	AmpC no deterg 11µM
COc1ccc(-c2nc(CSCC(=O)NCCc3ccc(OC)c(OC)c3)c(C)o2)cc1	none (no result: AmpC no deterg)
Cc1cc(C)n2nc(C(=O)Nc3cc(S(=O)(=O)N4CCCCC4)ccc3C)nc2n1	none (no result: Sm TGR inh, AmpC inh detg)
COc1cc(C2SCC(=O)N2CCCN(C)C)cc(OC)c1OC (stereo unspecified)	none
CCC1CCCCN1CCCNC(=O)CS(=O)Cc1nc(-c2ccc(OC)c(OC)c2)oc1C (stereo unspecified)	none
CCOc1ccc(CCNC(=O)COC(=O)/C=C/c2ccco2)cc1OCC	none
CC(=O)Nc1ccc(S(=O)(=O)N2CCN(CCC#N)CC2)cc1	AmpC inh detg inconclusive, AmpC no deterg 45µM
Cc1ccccc1-n1c(C)cc(/C=N/Nc2ccc([N+](=O)[O-])cn2)c1C	none
Cn1c(=O)c(=O)n(C)c2cc(N3CCCC3)c(NS(=O)(=O)c3ccc(F)cc3)cc21	Sm TGR inh inconclusive
CC1(OC(=O)c2cccs2)C(=O)C=C2C=C3CCCN3C=C2C1=O (stereo unspecified)	Sm TGR inh 35.5µM
COc1ccccc1-c1cn[nH]c1-c1ccc(OCc2ccc(F)cc2)cc1O	AmpC no deterg 7.1µM
Cc1ccc(-n2nc3c(c2NC(=O)c2ccco2)CS(=O)(=O)C3)cc1C	none
Cc1c(NS(=O)(=O)c2ccc3c(c2)Cc2ccccc2-3)c(=O)n(-c2ccccc2)n1C	none (no result: Sm TGR inh)
CCOc1cccc(C2C(C#N)=C(N)Oc3cc(C)oc(=O)c32)c1OCC (stereo unspecified)	none
CC(C)c1ccc(CN(C(=O)C2COc3ccccc3O2)C2CCS(=O)(=O)C2)cc1 (stereo unspecified)	none
COc1ccc(-c2nc(CS(=O)(=O)CC(=O)Nc3ccc(Cl)cc3)c(C)o2)cc1	Sm TGR inh 35.5µM, AmpC no deterg 3.98µM
COc1ccc(NC(=O)CSc2nc3c(c(=O)n2-c2ccccc2)SCC3)c(OC)c1	Sm TGR inh 25.1µM, AmpC inh detg inconclusive
CC(C)(C)OC(=O)C[C@@H]1C/C=C\C[C@H](CC(=O)NCCO)C(=O)N[C@H](Cc2ccccc2)COC1=O	none (no result: Sm TGR inh, AmpC inh detg)
CCC(C)NC(=O)Cc1c(C)c2cc3c(cc2oc1=O)OC(C)(C)CC3 (stereo unspecified)	none
Cc1c(OCC(=O)NCCCn2ccnc2)ccc2c3c(c(=O)oc12)CCC3	none
COc1ccc(CCNC(=O)/C=C\c2ccccc2)cc1OC	none
Cc1ccc(NC(=O)c2ccc(-n3cccn3)c([N+](=O)[O-])c2)cc1C	Sm TGR inh 11µM
CC(C)C(=O)NC(c1cccc([N+](=O)[O-])c1)c1ccc2cccnc2c1O (stereo unspecified)	AmpC inh detg inconclusive
CCOC(=O)Cn1c(=O)n(CC2CCCO2)c2nc(-c3ccc(OC)cc3OC)nc(C(N)=O)c21 (stereo unspecified)	none (no result: AmpC no deterg)
CCN1CCN(Cc2nc3c(c(=O)n(C)c(=O)n3C)n2Cc2cccc3ccccc23)CC1	AmpC no deterg 0.16µM
COc1ccc(-c2nnnn2C(C)C)cc1	none
